Assay results reported in the supplement of paper PMC11417369.
± gives the standard deviation of the averaged measurements. The full ranking holds about 25,000 sequences; the median of “ln(normalized median fluorescence intensity)” is about 8.6, and the highest 2% start at about 10. Only a selection was taken, and the highest values are over-represented in it overall.

The sequences below were run on PfAP2-EXP AP2 domain (GST-tagged) (assay: gcPBM binding intensity (ln(normalized median fluorescence intensity)); higher = stronger DNA binding).
Outline: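 After 1 h on an Agilent 4 × 180k array of primer-extended double-stranded 36-bp intergenic genomic probes and negative controls, bound GST-tagged P. falciparum DNA-binding domains were detected with Alexa488 anti-GST antibody and scanned at 488 nm. The domains had been expressed in E. coli, and binding took place in 1× PBS with 1% milk, 0.2 mg/ml BSA, 0.5% salmon testes DNA and 0.03% Triton X-100. Binding intensity is the highest Masliner-normalised natural-log median intensity across replicate spots of either probe orientation.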

Sequence | gcPBM binding intensity (ln)
TATAAACACCCATATAAACACACATATAAACCAACA [CACACA_site8790] | 8.73 ± 0.43
ACATATTAATTATTATGACATACATATCAGTTATTA [TGCATGCA_negctrl_site126] | 8.38 ± 0.27
AAATATTACCATGTGAAAATTTTACTGCAACATGAA [TGCATGCA_negctrl_site609] | 8.71 ± 0.38
GTATGTTTGTTATGCACACAAATGCATCTTATTTCC [CACACA_site2690] | 8.96 ± 0.28
TCTTTATATATATATATATGTGTGAATGTTAAGTAT [XGTACX_negctrl_site135] | 8.74 ± 0.33
ATATATATATATATATGTACATAAATATTTTAAAAT [XGTACX_site4980] | 10.3 ± 0.4
ACAATTGAAGAAATACGTACATAAAGAAAAACTAGT [XGTACX_site820] | 9.16 ± 0.51
TTTTTATTGTTATAGTTATAATATATTATTTGATTA [XGTACX_negctrl_site27] | 8.44 ± 0.4
AATTAGATACTAACAAGTACATATATATATATATAT [XGTACX_site2252] | 10.2 ± 0.26
TTTAAAAAGTTATGAAGTACATATATATATATATAT [XGTACX_site2188] | 10.2 ± 0.29
TTATAATATAAAAATAAATAAATAAATAAATAAATA [CACACA_negctrl_site1587] | 8.55 ± 0.11
CTGAATGTATATATTTGTACATATATATATATATAT [XGTACX_site5557] | 10.4 ± 0.22
TATAACATAGGACACACACACATACATACACAAAAA [CACACA_site5062] | 8.94 ± 0.35
TATAAATAGAGGAAGCGTACATATATATATATATAT [XGTACX_site4993] | 10.1 ± 0.37
TATTTATTGTGATACTACTATTATTTTATGATTAAA [CACACA_negctrl_site284] | 8.44 ± 0.42
CATATATATATATATTGTACAAGATTGTTTTTTTAT [XGTACX_site3913] | 8.76 ± 0.35
AAAAAAACACACACATATATATATATATATATATAT [GTGCAC_negctrl_site498] | 10.2 ± 0.41
AAAAAAAAAAAATACGTGCACTATGATATATTATAT | 8.95 ± 0.092
TTTATAATTTATATCACACATATATCTGTAATAAAT [CACACA_site5048] | 8.24 ± 0.44

Sequence | gcPBM binding intensity (ln)
TCCCTAGTATACCTTAGTACATATATTATTTTGCAC [XGTACX_site2174] | 8.98 ± 0.11
TGTCATTTAATTTTTTGTACGAAAAAAACATATAAA [XGTACX_site4952] | 8.6 ± 0.24
TTTTATTAATATTGCATGCACACTATATAATAATTG [CACACA_site1049] | 10.02 ± 0.064
ATGGTCTGTTAAAGATGTACTTTTTAAAAATAAACG [XGTACX_site2583] | 8.48 ± 0.25
AATATATATATACATACATGCATACATATATATATA [TGCATGCA_site784] | 9.8 ± 0.14
ATCAGATATATATATTGTACATTTATATATAAATCA [XGTACX_site1960] | 8.46 ± 0.36
AAAAAAAAAAAAAAAAGTACATATATATATAATTAT [XGTACX_site7836] | 8.54 ± 0.43
TAAATATATTTATACACACACACCAAAGCAATAGAT [CACACA_site7393] | 9.12 ± 0.35
TATATATTGCCCTTCACACACACACCCATATATATA [CACACA_site2493] | 9.06 ± 0.42
TATTATTTTAATTATTCACACATTATTATAAAAATT [CACACA_site5538] | 8.3 ± 0.33
ATATATATATATATAACACACGCAAAAAAATTAAAT [CACACA_site8395] | 10.2 ± 0.26
TTTATATCTTATTATAGGAAAATGAATATTTTCTCT [TGCATGCA_negctrl_site478] | 8.19 ± 0.36
ATATATATATATATATGTACATAGAGAAGTATCTTT [XGTACX_site4737] | 10.4 ± 0.17
TTTTAAAACAATGAGATTCCTTTCTTTTTTTCTTTT [CACACA_negctrl_site1320] | 7.96 ± 0.59
TTTTTTTTTTTTTTTTGTACATAAATTTTTATTAGA [XGTACX_site6409] | 8.17 ± 0.35
TAAAATGTAATCTGAACACACATATTTTTTTAATAT [CACACA_site1768] | 8.12 ± 0.52
ATACACAAATGCATACGTACATATATATATATATAT [XGTACX_site3504] | 10.2 ± 0.33
AAAATTAATAAATAAACACACATATTTATATTTATA [CACACA_site7266] | 8.03 ± 0.41
ATGTAGGTTAATTATTGTACGTAGGGGGTGTATATT [XGTACX_site3973] | 10.2 ± 0.48

Sequence | gcPBM binding intensity (ln)
AATAAAAAACATGAAAGTACTTTAAAAAAGGTAATA [XGTACX_site1897] | 8.9 ± 0.45
CACAGATATATACATACACACATATATACACATATA [CACACA_site6323] | 8.58 ± 0.38
TATAAAAATATATTTACACACTATATATATCGAAAG [CACACA_site1700] | 8.52 ± 0.38
AAGATGGTAAAGAATTGTACGCGCATATATATATTT [XGTACX_site3904] | 9.69 ± 0.42
ATATAAAAAAAAAAAAAAAAATATATATATATATAT [GTGCAC_negctrl_site251] | 10.2 ± 0.13
TTATTCTAAAAATATACACACAACAACAAACAAACA [CACACA_site1543] | 9.04 ± 0.39
ATATATATATATATATGTACATATATATTGTTGATC [XGTACX_site8893] | 10.1 ± 0.26
AATACACAAATATATTGTACATATATATATATATAT [XGTACX_site2440] | 9.85 ± 0.34
AAAGGGATAACACCAAAAAAAATAAAAATAAAAATA [GTGCAC_negctrl_site680] | 8.61 ± 0.54
CTTTTTTTTTTGGGGGTGCATGCAAGACATATATTT [GTGCAC_site9660] | 10.51 ± 0.028
GCACATCTATATGAAACACACATGGAAACATCTCTT [CACACA_site7793] | 8.47 ± 0.35
TTTTTAAAACATATCACACATATATATATATATATA [CACACA_site5991] | 10.3 ± 0.41
ATACACACATATATGTGTACATATACATATATATAT [XGTACX_site6744] | 9.53 ± 0.32
TAACTTCAAAAATCTTGTACATAAATATATAAAACA [XGTACX_site8574] | 8.53 ± 0.44
AAAACAGACAAACACACACACACATATATATATATA [CACACA_site3393] | 10.1 ± 0.49
TATAATAAAATATTTTGTACGTATATTTTAATATTT [XGTACX_site2582] | 8.32 ± 0.45
AAAAAAAAAAAAAAAAGTACAAAAAAAAAAAAAAAA [XGTACX_site4549] | 8.26 ± 0.057
TCGTCACTTTAATATTGTACATATATATATATATAT [XGTACX_site8046] | 10.3 ± 0.13
